For twelve compounds, Potency results are on record in PubChem BioAssay (NCATS).

Inconclusive results are not listed. A call without a number means that no potency is given here. The source made the active and inactive calls. Calls come from the whole dose curve; as a rule, active = well fitted inhibition curve with a large enough effect; inconclusive = small, poorly fitted or top-dose-only effect; inactive = no such curve, though single readings can be large or run the other way.
Potency is the fitted concentration of half-maximal effect.

Sequence of Nuclear receptor ROR-gamma (Homo sapiens) (P51449 whole entry, looked up): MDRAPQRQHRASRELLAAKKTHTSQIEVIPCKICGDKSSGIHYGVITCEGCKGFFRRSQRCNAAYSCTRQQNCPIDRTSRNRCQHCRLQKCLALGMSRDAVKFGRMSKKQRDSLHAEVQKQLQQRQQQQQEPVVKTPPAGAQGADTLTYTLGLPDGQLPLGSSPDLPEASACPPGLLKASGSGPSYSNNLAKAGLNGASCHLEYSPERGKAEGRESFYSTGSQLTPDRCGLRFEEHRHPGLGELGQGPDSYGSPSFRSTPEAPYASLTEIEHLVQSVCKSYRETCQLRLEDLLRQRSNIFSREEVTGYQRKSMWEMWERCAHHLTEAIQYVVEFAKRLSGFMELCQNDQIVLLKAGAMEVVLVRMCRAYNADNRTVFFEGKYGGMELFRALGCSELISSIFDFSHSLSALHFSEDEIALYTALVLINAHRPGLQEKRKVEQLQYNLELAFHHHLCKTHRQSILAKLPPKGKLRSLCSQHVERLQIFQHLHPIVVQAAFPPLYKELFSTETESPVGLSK

The test concerns the target Nuclear receptor ROR-gamma (Homo sapiens) (UniProt P51449). Description: qHTS assay for small molecule antagonists of the retinoid-related orphan receptor gamma (ROR-gamma) signaling pathway (AID 651802). Note: nearly all actives have a fitted effect of over 60% in size. The settings on record: ROR-gamma antagonist cell reporter assay; series mostly up to 92.2 µM. The source says:
National Center for Advancing Translational Sciences [NCATS]
NIH Chemical Genomics Center [NCGC]
National Institutes of Environmental Health Sciences [NIEHS]
National Toxicology Program [NTP]
Nuclear steroid hormone receptors are involved in many biological processes including inflammatory responses, cell proliferation, and apoptosis. Environmental factors or compounds disrupting these nuclear receptor pathways and gene expression may promote susceptibility to immunotoxicants and autoimmune diseases. One important group of these expression factors are the retinoid-related orphan receptors. To assess compounds that may interfere with the retinoid-related orphan receptor gamma (ROR-gamma) transcription factor, a cell-based luciferase assay was used.
The CHO cell-based assay utilizes a TET-inducible ROR expression factor and ROR response element-LUC reporter gene. Reporter activity was induced using doxycycline and measured after 16hr incubation. Luminescence was read using Viewlux (PerkinElmer), where a decrease in reporter activity would show a decrease in luminescence.
1,000 cells in 4 uL/well were dispensed into white wall/solid bottom 1536-well plates using a Multidrop Combi (Thermo Scientific) dispenser. Following transfer of 23 nL compound or DMSO vehicle by a pin tool, the plates were treated with 1 ul doxycycline to induce reporter gene activity. After 16hr incubation at 37C and 5% CO2, 5uL one-glo (promega) was added to each plate and following 30 min incubation at room temperature, luminescence was quantified on a ViewLux (PerkinElmer) plate reader.
On to `CC12CCC(CC1)C(C)(C)O2`, for which the Potency entry is “inactive”.

`CCCCOC(=O)c1ccc(O)cc1`: the Potency entry was “inactive”. The entry for `O=C1O[C@H]([C@@H](O)CO)C(O)=C1O` is “inactive”; for `Cc1c(O)cccc1C(=O)N[C@@H](CSc1ccccc1)[C@H](O)CN1C[C@H]2CCCC[C@H]2C[C@H]1C(=O)NC(C)(C)C` it is 8.41 µM (active); for `CCCCCCCCCCCCOS(=O)(=O)O` it is “inactive”. Regarding `NCCNCCNCCN`, the Potency result was “inactive”. The entry for `Cc1cc2nc3c(=O)[nH]c(=O)nc-3n(C[C@H](O)[C@H](O)[C@H](O)CO)c2cc1C` is “inactive”; for `NCCNCCNCCNCCN` it is “inactive”. The result for `Cc1cc(CC(=O)O)n(C)c1C(=O)c1ccc(Cl)cc1` reads “inactive”; that for `COc1ccccc1O`, “inactive”; that for `[Cl][In]([Cl])[Cl]`, “inactive”.

As to `CC1(C)[C@@H]2CC[C@@]1(C)C(=O)C2`, the Potency result was “inactive”.
